In the library only some 6.6% were active in any assay of this set; here they are far more common.
Spn DPM-DC inh: S. pneumoniae DPM-DC inhibition; purified DPM-DC, PK/LDH coupled NADH fluorescence; calls only at 10 µM; 0.49% of 65,000 active; AID 556;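 active = the 320 compounds with the highest percent inhibition in the single-dose primary screen, excluding strongly autofluorescent ones, cut at about 32% in these data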;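 note: kinetic rate of NADH fluorescence loss reporting ADP formed by the decarboxylase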
Spn PMK inh: S. pneumoniae PMK inhibition; 0.49% of 65,000 active; inhibition, % at 10 µM; purified PMK, PK/LDH-coupled NADH absorbance 340 nm;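 active = top-ranked compounds by inhibition in the single 10 µM screen, taking a fixed number of the strongest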;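 note: 0% = full reaction with DMSO carrier and 100% = background rate without enzyme reaction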
NADH enzymes: inhibition of NAD/NADH coupling enzymes, library profiling. IC50, µM (series often up to 10 µM), without a hit: top-dose inhibition. 0.02% of 65,000 active. coupled PK/LDH NADH assays, four targets. AID 774;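 active = single-dose screening hits from any of four coupled enzyme assays that gave an IC50 when retested across doses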;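 note: the DPM-DC format reads NADH fluorescence rather than 340 nm absorbance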
Autofluor 339: intrinsic fluorescence of library compounds, ex339/em460 – biochemical, MLSMR library, data from DPM-DC assay, artefact control, profiling panel | fluorescence fold increase at 10 µM | 5.5% of 65,000 active | compound autofluorescence, ex339/em460 nm, NADH buffer; active compounds read high; 1 = no-compound wells, NADH background;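 active = at 10 µM, mean starting fluorescence two-fold or more over control wells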;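 note: signal is the first read of a kinetic run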
Spn MK inh: S. pneumoniae mevalonate kinase inhibition | 0.48% of 65,000 active | purified MK, PK/LDH-coupled NADH absorbance 340 nm | inhibition, % at 10 µM;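 active = ranked among the strongest by inhibition in the single 10 µM screen, a fixed top-ranked set picked for dose follow-up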
* = called active by the depositor; i = inactive; / = not tested or not shown; + = active, no number.

SMILES	Spn DPM-DC inh	Spn PMK inh	NADH enzymes	Autofluor 339	Spn MK inh
Nc1nc2c(s1)CCc1c-2cnn1-c1ccccc1	+	5	21µM*	0.86	0
CN1c2cccc3cccc(c23)N(C)C1(C)C	/	18	9%	3.7*	0
CCOc1ccc(S(=O)(=O)NCCCN2CCOCC2)c2ccccc12	i	40*	14%	1.2	3
Cn1c(N2CCC(C(N)=O)CC2)nc2c1c(=O)n(Cc1cccc(Br)c1)c(=O)n2C	i	4	4%	1.1	9
CCOc1ccc(S(=O)(=O)Nc2nc3ccccc3nc2N2CCN(C)CC2)cc1	i	4	12%	1.7	9
CCOC(=O)c1[nH]c2ccc(OCC)cc2c1NC(=O)CN1CCN(c2ccccc2)CC1	i	8	3%	3.2*	2
CCOC(=O)c1sc(NS(=O)(=O)c2ccc(NC(C)=O)cc2)nc1C	i	9	2%	1	4
CC(NC(=O)c1ccccc1O)c1ccccc1 (stereo unspecified)	/	0	3%	2.2*	5
COc1ccc(-c2cc(C(=O)Nc3cc(C)n(Cc4ccc(Cl)cc4)n3)no2)cc1OC	i	16	11%	2.2*	0
COc1ccc(-c2cc(C(F)(F)F)nc(SCC(=O)Nc3cc(C)on3)n2)cc1	i	10	7%	3*	10
O=c1[nH]cnc2nc(-c3ccccc3)c(-c3ccccc3)nc12	/	21	15%	5.1*	8
CCOC(=O)c1snc(C(=O)NC2CCCCC2)c1N	i	0	3%	2*	8
CCC1Oc2ccc(C)cc2N(CC(=O)NCCN2CCCCCC2)C1=O (stereo unspecified)	i	25*	8%	1.1	0
N#Cc1nc(-c2ccco2)oc1NCc1ccc(F)cc1	i	10	15%	3.3*	11
COc1ccccc1N1CCN(c2cc(N3CCCC3)nc(C)n2)CC1	i	4	2%	1.2	2
OC1CN=C2C=CC=CN2C1 (stereo unspecified)	i	9	13%	2.2*	4
O=C(Nc1nc(-c2cc3ccccc3oc2=O)cs1)c1ccco1	/	0	0%	2.1*	0
CC(=O)c1cccc(NC(=O)c2ccc(Br)o2)c1	i	5	2%	1.1	0
CCCC(=O)Nc1nn(CCC)c2nc3ccccc3cc12	i	2	1%	1.3	0
Clc1c(CSc2nc3ccccc3o2)nc2ccccn12	i	11	4%	1.1	1
CCCc1[nH]nc2c1C(c1ccc(OC)c(Cn3nnc4ccccc43)c1)C(C#N)=C(N)O2 (stereo unspecified)	i	10	22%	1.1	51*
COC(=O)c1[nH]c2cccc(OC)c2c1NC(=O)CCN1CCN(c2ccccc2OC)CC1	+	13	20%	3.1*	12
Nc1c(C(=O)NC2CCCCC2)c2nc3ccccc3nc2n1/N=C/c1ccco1	/	13	11%	3.7*	9
Cc1ccc2c(c1)-c1ccccc1S(=O)(=O)N2	/	0	5%	3.7*	10
CCOc1ccc(C(C)=O)cc1COc1ccc(-n2cnnn2)cc1	i	11	3%	1	2
SMILES	Spn DPM-DC inh	Spn PMK inh	NADH enzymes	Autofluor 339	Spn MK inh
COC(=O)COC(=O)CC(CC(N)=O)c1ccccc1 (stereo unspecified)	i	8	5%	1.1	6
O=C(O)c1cc(NCc2cccs2)ccc1N1CCOCC1	i	4	5%	2.4*	9
O=C(CNS(=O)(=O)c1ccc(Br)s1)NCC1COc2ccccc2O1 (stereo unspecified)	i	6	2%	1.1	1
O=C(O)CCC1COc2ccccc2O1 (stereo unspecified)	i	0	5%	1.2	8
COc1ccc2[nH]c(=O)c(CN(Cc3ccc(C)cc3)Cc3nnnn3CC3CCCO3)cc2c1 (stereo unspecified)	i	13	15%	2.1*	12
CN1CCN(Cc2c(O)ccc3c(-c4ccccc4)cc(=O)oc23)CC1	i	4	2%	1.4	3
CCCn1cnc2c(c1=O)c1nc3ccccc3nc1n2CCc1ccccc1	/	2	6%	4*	9
c1csc(-c2cnc3n2CCCC3)c1	i	0	2%	1.1	6
COc1ccc(-c2nc(C#N)c(NCc3ccc(F)cc3)o2)cc1OC	/	20	17%	3.9*	13
CC(C)COC(=O)n1ccc(C(=O)N2CCCCC2)n1	i	25*	11%	1	4
CCN(CC)C(=O)CSc1nc2ccccc2c(=O)n1CCC(=O)NCc1ccc(F)cc1	i	21	3%	1	5
COc1ccc(-c2ccc(-c3noc(-c4cccs4)n3)c(OC)n2)cc1	/	1	2%	3*	6
Cc1cccc(N2CCN(C(=O)Cn3nc(Cc4ccncc4)c4ccccc4c3=O)CC2)c1C	i	12	3%	1	8
Cc1cc(-c2ccc(F)cc2)nc2cc(C(N)=O)nn12	i	4	8%	2.1*	6
CCOC(=O)c1[nH]c2ccc(F)cc2c1NC(=O)CN1CCc2cc(OC)c(OC)cc2C1	i	13	11%	1.9	14
CC(C)NC(=O)CSc1nnc(-c2ccc(S(=O)(=O)N3CCCC3)cc2)n1CC1CCCO1 (stereo unspecified)	i	11	19%	1.1	45*
COC(=O)c1ccc2c(=O)n(CCC3=CCCCC3)c(SCC(=O)N3CCCC3)nc2c1	i	23	8%	1.6	2
Cn1nc(-c2ccc(Cl)cc2)c2cc(C(=O)NCCCN3CCCC3)sc21	/	6	6%	2.1*	6
Cc1ccc(S(=O)(=O)C(C#N)c2nc3ccccc3nc2N2CCCC2)cc1 (stereo unspecified)	/	7	7%	3.8*	6
Cc1ccccc1OCCCCc1c(C)n[nH]c1C	i	31*	15%	1.1	7
COc1ccc(-c2nc(C#N)c(NCCc3ccccc3)o2)cc1	/	12	11%	3.6*	9
Cc1ccc(S(=O)(=O)N2CCN(Cc3ccccc3C(F)(F)F)CC2)cc1	i	5	16%	1	44*
Cc1cc(C)c(C#N)c(N2CCCC(C(N)=O)C2)n1 (stereo unspecified)	/	9	6%	4.1*	2
Cc1noc(C)c1CSc1nc2ccccc2s1	+	16	7%	1.1	5
Cc1cc(C)c(C#N)c(SCC(=O)N2CCCCC2)n1	i	0	1%	1.1	0
CC(=O)n1c2ccccc2c2c1c1ccccc1n2C	/	12	7%	2.1*	2
CC(=O)C(C(C)=O)c1c(Cl)c(O)c(O)c2c(C(=O)c3ccccc3)coc12	i	0	1%	1	2
O=C(Nc1ccc2nc(-c3cccs3)[nH]c2c1)c1cccs1	i	3	12%	2.4*	9
CC(C)Cn1cc(C(=O)N2CCN(c3ccccn3)CC2)c2c3ccccc3n(C)c2c1=O	i	7	5%	2.1*	9

High-throughput results deposited in PubChem by SRMLSC.
